This is part of a sample that, as a whole, favours compounds with a hit. Of some 83,000 tested, about 20% had one in any assay.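 Note: values are percent growth. 100 is the growth of untreated cells, values between 100 and 0 indicate rising inhibition; between -100 and 0 indicates cell death.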 Calls of active or inactive are those of the source. The calls were made as follows: active = growth percent below 10; inactive = the rest.
Legend:
Experiment in all cases: NCI-60 one-dose screen, 48 h (100 = growth as untreated, 0 = no growth, -100 = all killed)
Details in all cases: 10 µM unless noted
SR leukemia = system: SR leukemia
RPMI-8226 leukemia = system: RPMI-8226 leukemia
OVCAR-8 ovarian = system: OVCAR-8 ovarian
OVCAR-5 ovarian = system: OVCAR-5 ovarian
OVCAR-4 ovarian = system: OVCAR-4 ovarian
SK-OV-3 ovarian = system: SK-OV-3 ovarian
OVCAR-3 ovarian = system: OVCAR-3 ovarian
HS 578T breast = system: HS 578T breast
NCI/ADR-RES ovarian = system: NCI/ADR-RES ovarian

Measured: growth

N#CC1=C(c2ccc(Cl)cc2)Nc2c(c(-c3ccc(Cl)cc3)nn2-c2ccccc2)C12C(=O)Nc1ccc(Cl)cc12 (stereo unspecified)
inactive: SR leukemia 14.1% | RPMI-8226 leukemia 27.9% | OVCAR-8 ovarian 49.2% | OVCAR-5 ovarian 71.6% | OVCAR-4 ovarian 41.8% | SK-OV-3 ovarian 86.5% | OVCAR-3 ovarian 55.3% | HS 578T breast 57.1% | NCI/ADR-RES ovarian 52.8%

COc1ccc2cc(C(=O)c3coc4ccc(O)cc34)ccc2c1
inactive: SR leukemia 78.9% | RPMI-8226 leukemia 91.5% | OVCAR-8 ovarian 106% | OVCAR-5 ovarian 103% | OVCAR-4 ovarian 97.6% | SK-OV-3 ovarian 77.2% | OVCAR-3 ovarian 100% | HS 578T breast 112% | NCI/ADR-RES ovarian 99.8%

CCCC(O)Cn1ncc(C(=O)OCC)c1NC(=O)NCc1ccccc1F (stereo unspecified)
inactive: SR leukemia 93.5% | RPMI-8226 leukemia 67.4% | OVCAR-8 ovarian 89.9% | OVCAR-5 ovarian 108% | OVCAR-4 ovarian 87.1% | SK-OV-3 ovarian 102% | OVCAR-3 ovarian 91.1% | HS 578T breast 102% | NCI/ADR-RES ovarian 92.6%

Cc1ccc(Sc2nnc(/N=C3\C(=O)Nc4ccccc43)s2)cc1
inactive: SR leukemia 91.4% | RPMI-8226 leukemia 94.8% | OVCAR-8 ovarian 101% | OVCAR-5 ovarian 102% | OVCAR-4 ovarian 113% | SK-OV-3 ovarian 110% | OVCAR-3 ovarian 106% | HS 578T breast 97.5% | NCI/ADR-RES ovarian 101%

CCN(CC)c1ccc(/C=C/C(=O)c2ccc(Nc3nc(Nc4ccccc4)nc(Nc4ccccc4)n3)cc2)cc1
inactive: SR leukemia 39% | OVCAR-8 ovarian 43.8% | OVCAR-5 ovarian 71.3% | OVCAR-4 ovarian 58.5% | SK-OV-3 ovarian 77.4% | OVCAR-3 ovarian 46.5% | HS 578T breast 26.2% | NCI/ADR-RES ovarian 39.1%
active: RPMI-8226 leukemia -23.6%

CCCCCCCCCCCCCCCCCCOc1ccccc1CC(=O)NCC[N+]1(C)CCCC1
inactive: SR leukemia 23% | RPMI-8226 leukemia 52.7% | OVCAR-8 ovarian 49.7% | OVCAR-5 ovarian 22.9% | OVCAR-4 ovarian 42.5% | SK-OV-3 ovarian 77.4% | HS 578T breast 60.7% | NCI/ADR-RES ovarian 103%

COc1cccc(/C=C/C(=O)c2cc3c(N)c(C(=O)Nc4ccccc4)sc3nc2C)c1
active: RPMI-8226 leukemia -18.7% | OVCAR-8 ovarian 3.31% | OVCAR-3 ovarian -26.5% | NCI/ADR-RES ovarian -10.5%
inactive: SR leukemia 10.8% | OVCAR-5 ovarian 46.1% | OVCAR-4 ovarian 61.5% | SK-OV-3 ovarian 94.6% | HS 578T breast 24.6%

Cn1cc(-c2nc(-c3c[nH]c4ccncc34)cs2)c2ccccc21
inactive: OVCAR-8 ovarian 49.4% | OVCAR-5 ovarian 71.8% | OVCAR-4 ovarian 52.1% | SK-OV-3 ovarian 77.3% | HS 578T breast 90.1% | NCI/ADR-RES ovarian 86.4%
active: SR leukemia -9.5% | RPMI-8226 leukemia -29%

CS(=O)(=O)c1cccc(-c2c(-c3cccc(OS(N)(=O)=O)c3)nc3sccn23)c1
inactive: SR leukemia 85.1% | RPMI-8226 leukemia 113% | OVCAR-8 ovarian 95.2% | OVCAR-5 ovarian 99.8% | OVCAR-4 ovarian 101% | SK-OV-3 ovarian 121% | OVCAR-3 ovarian 106% | HS 578T breast 103% | NCI/ADR-RES ovarian 103%

COc1cc(-c2csc(NC(=O)c3cc(-n4cnc(C)c4)cc(C(F)(F)F)c3)n2)cc(OC)c1OC
inactive: SR leukemia 34% | RPMI-8226 leukemia 24.1% | OVCAR-8 ovarian 40.2% | OVCAR-5 ovarian 104% | OVCAR-4 ovarian 70.9% | SK-OV-3 ovarian 114% | OVCAR-3 ovarian 65% | HS 578T breast 26.7% | NCI/ADR-RES ovarian 64.9%

Clc1ccc(Nc2nnc(COc3ccccc3)c3ccccc23)cc1
inactive: OVCAR-5 ovarian 23.1% | OVCAR-4 ovarian 18.1% | HS 578T breast 14.4%
active: SR leukemia -20.6% | RPMI-8226 leukemia -25.3% | OVCAR-8 ovarian 5.02% | SK-OV-3 ovarian 9.17% | OVCAR-3 ovarian -35.1% | NCI/ADR-RES ovarian -1.13%

COc1cccc(NC(=O)Cn2cc(CN3CCN(c4ccnc5cc(Cl)ccc45)CC3)nn2)c1
inactive: SR leukemia 97.2% | RPMI-8226 leukemia 48% | OVCAR-8 ovarian 83.2% | OVCAR-5 ovarian 93.5% | OVCAR-4 ovarian 85.9% | SK-OV-3 ovarian 74% | OVCAR-3 ovarian 101% | HS 578T breast 80.8% | NCI/ADR-RES ovarian 94.7%

O=C(Nc1ncc(Cc2ccc(Cl)c(C(F)(F)F)c2)s1)c1ccc2nnsc2c1
inactive: SR leukemia 57% | RPMI-8226 leukemia 40.8% | OVCAR-8 ovarian 54.8% | OVCAR-5 ovarian 55.8% | OVCAR-4 ovarian 50.7% | SK-OV-3 ovarian 62.5% | HS 578T breast 84% | NCI/ADR-RES ovarian 40.9%

COc1ccc(C2=Nc3c/c(=C\c4c(O)[nH]c5ccc(Cl)cc45)ccc3=N2)cc1
inactive: RPMI-8226 leukemia 22.7% | OVCAR-8 ovarian 51.7% | OVCAR-5 ovarian 82.9% | OVCAR-4 ovarian 64.2% | SK-OV-3 ovarian 64.6% | OVCAR-3 ovarian 32.7% | HS 578T breast 41.8% | NCI/ADR-RES ovarian 12.7%
active: SR leukemia 2.44%

OCCCC1CCN(C(Cc2ccccc2)c2ccccc2)CC1 (stereo unspecified)
inactive: SR leukemia 120% | RPMI-8226 leukemia 98.3% | OVCAR-8 ovarian 98.5% | OVCAR-5 ovarian 60.2% | OVCAR-4 ovarian 92.3% | SK-OV-3 ovarian 84.9% | HS 578T breast 101% | NCI/ADR-RES ovarian 93.9%
